Records with an inconclusive call do not appear. The source made the active and inactive calls. How the source made its calls, unless noted: active means hit-call score of the fitted dose curve at least 0.9, where 1 is the maximum; inconclusive means response in the unintended direction; inactive means score below 0.9.
What was measured:
[1] = target: Cellular tumor antigen p53 (Homo sapiens) (UniProt P04637); test: TOX21_p53_BLA_p2_ratio: Tox21 HCT-116 p53 Agonism Beta-lactamase Assay, Ratio, Phase 2 (AID 2283592)
Method in brief: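 HCT-116 cells with p53-responsive beta-lactamase reporter, 4000 cells/well, preincubated 5 h, then compound in DMSO (217-fold dilution) for 16 h at 37C. CCF4-AM substrate 2 h at room temperature; 460/530 nm emission ratio fitted upward versus DMSO.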

[2] = target: Cellular tumor antigen p53 (Homo sapiens) (UniProt P04637); test: TOX21_p53_BLA_p3_ratio: Tox21 HCT-116 p53 Agonism Beta-lactamase Assay, Ratio, Phase 3 (AID 2283596)
Method in brief: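 HCT116 p53-bla cells (4000/well) given compound in DMSO (217-fold dilution) after 5 h, incubated 16 h at 37C. CCF4-AM substrate 2 h at room temperature; 460/530 nm emission ratio, gain fitted against DMSO.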

[3] = target: Cellular tumor antigen p53 (Homo sapiens) (UniProt P04637); test: TOX21_p53_BLA_p5_ratio: Tox21 HCT-116 p53 Agonism Beta-lactamase Assay, Ratio, Phase 5 (AID 2283599)
Method in brief: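 Beta-lactamase reporter ratio (blue 460 nm over green 530 nm, 405 nm excitation) after 2 h CCF4-AM loading, in HCT-116 cells exposed 16 h at 37 C to compounds pinned at 217-fold dilution. Increases relative to DMSO baseline scored.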

[4] = target: Cellular tumor antigen p53 (Homo sapiens) (UniProt P04637); test: TOX21_p53_BLA_p4_ratio: Tox21 HCT-116 p53 Agonism Beta-lactamase Assay, Ratio, Phase 4 (AID 2283601)
Method in brief: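 Signal is the blue/green (460nm/530nm) ratio of cleaved versus uncleaved CCF4-AM substrate, read after 2 h substrate loading. Cells were HCT116 carrying the p53-responsive beta-lactamase reporter, dosed 16 h at 37C, 5% CO2; CellTiter-Glo measured in parallel.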

[5] = TOX21_p53_BLA_p5_viability: Viability Assessment in the Tox21 HCT-116 p53 Agonism Beta-lactamase Assay, Phase 5 (AID 2283600)
Method in brief: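 HCT-116 p53 beta-lactamase reporter cells, 4000/well, were exposed to compound (pin transfer, 217-fold dilution) for 16 hours at 37C. Cellular ATP was read by CellTiter-Glo luminescence after 30 min at room temperature.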

[6] = CCTE_Harrill_HTTr_Viability_MCF7: CCTE's 6-hour Cell Viability Assessment for the High-Throughput Transcriptomics (HTTr) Platform, in MCF-7 cells cultured in DMEM + 10% fetal bovine serum, Harrill Lab (AID 2284010; active means hit-call score of the fitted dose curve at least 0.9, where 1 is the maximum; inactive means score below 0.9)
Method in brief: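 MCF-7 cells in DMEM + 10% FBS, 384-well, exposed 6 h to an eight-point dilution series. Membrane integrity scored by high-content imaging of propidium iodide exclusion; bidirectional fit versus DMSO.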

Measured: outcome

Sequence of Cellular tumor antigen p53 (Homo sapiens) (P04637 whole entry, looked up): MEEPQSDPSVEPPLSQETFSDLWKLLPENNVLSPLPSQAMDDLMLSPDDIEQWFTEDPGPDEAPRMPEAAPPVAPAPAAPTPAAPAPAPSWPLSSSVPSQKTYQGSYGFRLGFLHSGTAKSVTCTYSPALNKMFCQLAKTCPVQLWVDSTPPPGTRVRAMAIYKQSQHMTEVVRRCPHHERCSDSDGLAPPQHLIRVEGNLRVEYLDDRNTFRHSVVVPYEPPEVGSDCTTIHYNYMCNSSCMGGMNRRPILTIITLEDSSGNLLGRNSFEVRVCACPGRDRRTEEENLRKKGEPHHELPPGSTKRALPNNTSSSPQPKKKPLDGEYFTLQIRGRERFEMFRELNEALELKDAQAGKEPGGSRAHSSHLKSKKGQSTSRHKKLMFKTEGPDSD

CC[C@@H](CO)NC(=O)[C@@H]1C=C2c3cccc4c3c(cn4C)C[C@H]2N(C)C1
inactive: [1] | [2] | [3] | [4]

O=C1NCN(c2ccccc2)C12CCN(CCCOc1ccc(F)cc1)CC2
inactive: [1] | [2] | [5] | [4]

Cc1cccc(C#N)c1
inactive: [1] | [2] | [3] | [5] | [4]

CCCN(CCC)CCc1c[nH]c2ccccc12
inactive: [1] | [2] | [5] | [4]

O=C(Cl)C(Cl)Cl
inactive: [1] | [2] | [3] | [5] | [4]

Cc1ccc2cc(C)ccc2c1
inactive: [1] | [2] | [3] | [5] | [4] | [6]

CCN
inactive: [1] | [2] | [3] | [4]

ClP(Cl)(Cl)(Cl)Cl
inactive: [1] | [2] | [4]

Reference: PubChem BioAssay (EPA / NIEHS)
